PubChem BioAssay (EPA / NIEHS)
“And” between values parts separate entries of the source, which are not always exact repeats. Identical values can stand only once. Some compounds were tested as several samples or in several runs, with calls that do not always agree. The source made the active and inactive calls. Rule for the calls: active = hit-call score of the fitted dose curve at least 0.9, where 1 is the maximum; inactive = score below 0.9.

Each molecule was assayed on Human Leukocyte Antigen - DR isotype (HLADR), HLA-DRA (gene 3122) (assay: BSK_BE3C_HLADR: BioMAP Diversity Plus: BE3C Assay for Human Leukocyte Antigen - DR isotype (HLADR) Biomarker Activity (AID 2283032)). Conditions: primary human bronchial epithelial cells; actives raise or lower the signal.
Method in brief: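 Chemicals are dosed onto BE3C bronchial epithelial cultures of human origin and left 24 h. HLA-DR is then measured by ELISA, and the endpoint is fitted in both directions using DMSO as the activity baseline.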
`Nc1ccc(-c2ccc(N)c(N)c2)cc1N` was tested, and the outcome was “inactive”. In the case of `O=c1[nH]c(Cl)c(Cl)cc1Cl`, the outcome was “inactive”. With `O=C(O)CCCc1ccc(N(CCCl)CCCl)cc1` the AC50 was 22 µM (active) and 29.6 µM (active). `COC(C)(C)CCC[C@H](C)C/C=C/C(C)=C/C(=O)OC(C)C` was tested, and the AC50 was 18.5 µM (active). With `O=P1(NCCCl)OCCCN1CCCl` (centres undefined) the outcome was “inactive”. With `O=S(=O)(c1ccccc1)c1ccccc1` the outcome was “inactive”. For `Clc1ccc(-c2ccccc2)cc1`, the outcome was “inactive”. In the case of `Oc1cc(Cl)ccc1Cl`, the outcome was “inactive”.

Each molecule was assayed on Vascular cell adhesion molecule 1 (VCAM1), VCAM1 (gene 7412) (assay: BSK_4H_VCAM1: BioMAP Diversity Plus: 4H Assay for Vascular cell adhesion molecule 1 (VCAM1) Biomarker Activity (AID 2283033;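 for outcome: cell-surface VCAM-1 protein measured by ELISA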)). Conditions: primary human endothelial cells (HUVEC); actives raise or lower the signal.
Method in brief: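 Chemicals are added to primary human umbilical vein endothelial cells. After 24 h, VCAM-1 levels are measured by ELISA. Values come from bidirectional fitting referenced to DMSO.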
With `Nc1ccc(-c2ccc(N)c(N)c2)cc1N` the outcome was “inactive”. In the case of `O=c1[nH]c(Cl)c(Cl)cc1Cl`, the outcome was “inactive”. With `O=C(O)CCCc1ccc(N(CCCl)CCCl)cc1` the AC50 was 27.1 µM (active) and 25.4 µM (active). With `COC(C)(C)CCC[C@H](C)C/C=C/C(C)=C/C(=O)OC(C)C` the AC50 was 31.6 µM (active). In the case of `O=P1(NCCCl)OCCCN1CCCl` (centres undefined), the outcome was “inactive”. With `O=S(=O)(c1ccccc1)c1ccccc1` the outcome was “inactive”. In the case of `Clc1ccc(-c2ccccc2)cc1`, the AC50 was 32.9 µM (active). With `Oc1cc(Cl)ccc1Cl` the outcome was “inactive”.

What follows are molecules tested on Interferon-gamma inducible Protein 10 (IP10), CXCL10 (gene 3627) (assay: BSK_BE3C_IP10: BioMAP Diversity Plus: BE3C Assay for Interferon-gamma inducible Protein 10 (IP10) Biomarker Activity (AID 2283034)). Conditions: primary human bronchial epithelial cells; actives raise or lower the signal.
Method in brief: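 IP-10 quantified by ELISA serves as the endpoint. Cells: primary human bronchial epithelium, read 24 h after compound addition. Activity is derived by bidirectional fitting with DMSO as negative control.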
For `Nc1ccc(-c2ccc(N)c(N)c2)cc1N`, the outcome was “inactive”. For `O=c1[nH]c(Cl)c(Cl)cc1Cl`, the outcome was “inactive”. In the case of `O=C(O)CCCc1ccc(N(CCCl)CCCl)cc1`, the AC50 was 16.2 µM (active) and 20 µM (active). With `COC(C)(C)CCC[C@H](C)C/C=C/C(C)=C/C(=O)OC(C)C` the AC50 was 20 µM (active). With `O=P1(NCCCl)OCCCN1CCCl` (centres undefined) the outcome was “inactive”. `O=S(=O)(c1ccccc1)c1ccccc1` was tested, and the outcome was “inactive”. `Clc1ccc(-c2ccccc2)cc1` was tested, and the outcome was “inactive”. With `Oc1cc(Cl)ccc1Cl` the outcome was “inactive”.

Each molecule was assayed on Monokine induced gamma interferon (MIG), CXCL9 (gene 4283) (assay: BSK_BE3C_MIG: BioMAP Diversity Plus: BE3C Assay for Monokine induced gamma interferon (MIG) Biomarker Activity (AID 2283035;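 for outcome: MIG protein measured by ELISA in BE3C cultures after 24 h of dosing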)). Conditions: primary human bronchial epithelial cells; actives raise or lower the signal.
Method in brief: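 hu bronchial epithelial 1° cells, 24 h cpd; MIG by ELISA; bidirectional fit, DMSO = baseline.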
With `Nc1ccc(-c2ccc(N)c(N)c2)cc1N` the outcome was “inactive”. `O=c1[nH]c(Cl)c(Cl)cc1Cl` was tested, and the outcome was “inactive”. For `O=C(O)CCCc1ccc(N(CCCl)CCCl)cc1`, the AC50 was 28.9 µM (active) and the outcome was “inactive”. In the case of `COC(C)(C)CCC[C@H](C)C/C=C/C(C)=C/C(=O)OC(C)C`, the outcome was “inactive”. In the case of `O=P1(NCCCl)OCCCN1CCCl` (centres undefined), the outcome was “inactive”. For `O=S(=O)(c1ccccc1)c1ccccc1`, the outcome was “inactive”. `Clc1ccc(-c2ccccc2)cc1` was tested, and the outcome was “inactive”. For `Oc1cc(Cl)ccc1Cl`, the outcome was “inactive”.

The molecules below were run on Transforming growth factor beta 1 (TGFb1), TGFB1 (gene 7040) (assay: BSK_BE3C_TGFb1: BioMAP Diversity Plus: BE3C Assay for Transforming growth factor beta 1 (TGFb1) Biomarker Activity (AID 2283036;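 for outcome: TGF-b1 protein level measured by ELISA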)). Conditions: primary human bronchial epithelial cells; actives raise or lower the signal.
Method in brief: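 Bronchial epithelial primary cells are treated with test chemical, then TGF-b1 is quantified by ELISA after 24 hours. Values derive from bidirectional fitting against DMSO, with cytotoxicity checked by SRB staining in parallel cultures.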
With `Nc1ccc(-c2ccc(N)c(N)c2)cc1N` the outcome was “inactive”. For `O=c1[nH]c(Cl)c(Cl)cc1Cl`, the outcome was “inactive”. For `O=C(O)CCCc1ccc(N(CCCl)CCCl)cc1`, the outcome was “inactive” and the AC50 was 20 µM (active). `COC(C)(C)CCC[C@H](C)C/C=C/C(C)=C/C(=O)OC(C)C` was tested, and the outcome was “inactive”. `O=P1(NCCCl)OCCCN1CCCl` (centres undefined) was tested, and the outcome was “inactive”. With `O=S(=O)(c1ccccc1)c1ccccc1` the outcome was “inactive”. For `Clc1ccc(-c2ccccc2)cc1`, the outcome was “inactive”. With `Oc1cc(Cl)ccc1Cl` the outcome was “inactive”.

What follows are molecules tested on Plasminogen activator inhibitor-1 (PAI1), SERPINE1 (gene 5054) (assay: BSK_BE3C_PAI1: BioMAP Diversity Plus: BE3C Assay for Plasminogen activator inhibitor-1 (PAI1) Biomarker Activity (AID 2283037)). Conditions: primary human bronchial epithelial cells; actives raise or lower the signal.
Method in brief: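 Values derive from bidirectional fitting against DMSO baseline of PAI-1 levels, measured by ELISA in human bronchial epithelial cells 24 h after compound addition.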
In the case of `Nc1ccc(-c2ccc(N)c(N)c2)cc1N`, the AC50 was 11.1 µM (active). With `O=c1[nH]c(Cl)c(Cl)cc1Cl` the outcome was “inactive”. `O=C(O)CCCc1ccc(N(CCCl)CCCl)cc1` was tested, and the outcome was “inactive” and the AC50 was 3.97 µM (active). `COC(C)(C)CCC[C@H](C)C/C=C/C(C)=C/C(=O)OC(C)C` was tested, and the outcome was “inactive”. For `O=P1(NCCCl)OCCCN1CCCl` (centres undefined), the outcome was “inactive”. `O=S(=O)(c1ccccc1)c1ccccc1` was tested, and the outcome was “inactive”. With `Clc1ccc(-c2ccccc2)cc1` the outcome was “inactive”. For `Oc1cc(Cl)ccc1Cl`, the outcome was “inactive”.

These molecules were tested on Urokinase-type plasminogen activator receptor (uPAR), PLAUR (gene 5329) (assay: BSK_BE3C_uPAR: BioMAP Diversity Plus: BE3C Assay for Urokinase-type plasminogen activator receptor (uPAR) Biomarker Activity (AID 2283039;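 note: uPAR protein level measured by ELISA on the cells; cells exposed to compound for one day before measurement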)). Conditions: primary human bronchial epithelial cells; actives raise or lower the signal.
Method in brief: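 Steps: dose human primary bronchial epithelial cells, incubate 24 h, measure uPAR by ELISA, then fit gain- or loss-of-signal response bidirectionally relative to DMSO.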
`Nc1ccc(-c2ccc(N)c(N)c2)cc1N` was tested, and the outcome was “inactive”. With `O=c1[nH]c(Cl)c(Cl)cc1Cl` the outcome was “inactive”. With `O=C(O)CCCc1ccc(N(CCCl)CCCl)cc1` the outcome was “inactive”. With `COC(C)(C)CCC[C@H](C)C/C=C/C(C)=C/C(=O)OC(C)C` the outcome was “inactive”. For `O=P1(NCCCl)OCCCN1CCCl` (centres undefined), the outcome was “inactive”. With `O=S(=O)(c1ccccc1)c1ccccc1` the outcome was “inactive”. In the case of `Clc1ccc(-c2ccccc2)cc1`, the outcome was “inactive”. With `Oc1cc(Cl)ccc1Cl` the outcome was “inactive”.

Each molecule was assayed on Interleukin-6 (IL6), IL6 (gene 3569) (assay: BSK_CASM3C_IL6: BioMAP Diversity Plus: CASM3C Assay for Interleukin-6 (IL6) Biomarker Activity for (AID 2283040)). Conditions: primary human coronary artery smooth muscle cells; actives raise or lower the signal.
With `Nc1ccc(-c2ccc(N)c(N)c2)cc1N` the outcome was “inactive”. `O=c1[nH]c(Cl)c(Cl)cc1Cl` was tested, and the outcome was “inactive”. For `O=C(O)CCCc1ccc(N(CCCl)CCCl)cc1`, the AC50 was 15.8 µM (active) and 20 µM (active). For `COC(C)(C)CCC[C@H](C)C/C=C/C(C)=C/C(=O)OC(C)C`, the outcome was “inactive”. With `O=P1(NCCCl)OCCCN1CCCl` (centres undefined) the outcome was “inactive”. For `O=S(=O)(c1ccccc1)c1ccccc1`, the outcome was “inactive”. In the case of `Clc1ccc(-c2ccccc2)cc1`, the outcome was “inactive”. For `Oc1cc(Cl)ccc1Cl`, the outcome was “inactive”.

The molecules below were run on Tissue plasminogen activator (tPA), PLAT (gene 5327) (assay: BSK_BE3C_tPA: BioMAP Diversity Plus: BE3C Assay for Tissue plasminogen activator (tPA) Biomarker Activity (AID 2283041;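 for outcome: tPA level quantified by ELISA one day after compound addition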)). Conditions: primary human bronchial epithelial cells; actives raise or lower the signal.
Method in brief: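 Gain- or loss-of-signal in tPA, measured by ELISA, derived by bidirectional fitting against DMSO. Cells: human primary bronchial epithelial; read at 24 h after chemical dosing.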
For `Nc1ccc(-c2ccc(N)c(N)c2)cc1N`, the outcome was “inactive”. In the case of `O=c1[nH]c(Cl)c(Cl)cc1Cl`, the outcome was “inactive”. `O=C(O)CCCc1ccc(N(CCCl)CCCl)cc1` was tested, and the AC50 was 10.7 µM (active) and the outcome was “inactive”. In the case of `COC(C)(C)CCC[C@H](C)C/C=C/C(C)=C/C(=O)OC(C)C`, the AC50 was 9.71 µM (active). For `O=P1(NCCCl)OCCCN1CCCl` (centres undefined), the outcome was “inactive”. For `O=S(=O)(c1ccccc1)c1ccccc1`, the outcome was “inactive”. For `Clc1ccc(-c2ccccc2)cc1`, the outcome was “inactive”. For `Oc1cc(Cl)ccc1Cl`, the outcome was “inactive”.

Each molecule was assayed on Interleukin-8 (IL8), CXCL8 (gene 3576) (assay: BSK_CASM3C_IL8: BioMAP Diversity Plus: CASM3C Assay for Interleukin-8 (IL8) Biomarker Activity (AID 2283042;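 note: IL-8 protein level quantified by ELISA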)). Conditions: primary human coronary artery smooth muscle cells; actives raise or lower the signal.
For `Nc1ccc(-c2ccc(N)c(N)c2)cc1N`, the outcome was “inactive”. `O=c1[nH]c(Cl)c(Cl)cc1Cl` was tested, and the outcome was “inactive”. `O=C(O)CCCc1ccc(N(CCCl)CCCl)cc1` was tested, and the AC50 was 20 µM (active). With `COC(C)(C)CCC[C@H](C)C/C=C/C(C)=C/C(=O)OC(C)C` the outcome was “inactive”. For `O=P1(NCCCl)OCCCN1CCCl` (centres undefined), the outcome was “inactive”. In the case of `O=S(=O)(c1ccccc1)c1ccccc1`, the outcome was “inactive”. With `Clc1ccc(-c2ccccc2)cc1` the outcome was “inactive”. `Oc1cc(Cl)ccc1Cl` was tested, and the outcome was “inactive”.
